Measured values taken from PubChem BioAssay AID686964 (The Scripps Research Institute Molecular Screening Center, 2013).
The campaign covered roughly 370,000 compounds. About 1,100 (0.3%) were called active. The sample holds actives, similar compounds and a random draw of the others, so the mix is not that of the screen. Cut-off read from the data, not from the text of the source: active = inhibition above about 13%; inactive = the rest.

Molecular target: Methyl-CpG-binding domain protein 2 (Homo sapiens) (UniProt Q9UBB5)
Assay: inhibitors of MBD2 binding to methylated DNA, primary screen, biochemical, TR-FRET, DNA-binding domain, human (AID 686964)
Details: MBD2 binding to methylated oligonucleotide, at 4.4 µM, stronger effect = higher value

Chain of Methyl-CpG-binding domain protein 2 (Homo sapiens) (Q9UBB5 whole entry, looked up, the tested form may be a part): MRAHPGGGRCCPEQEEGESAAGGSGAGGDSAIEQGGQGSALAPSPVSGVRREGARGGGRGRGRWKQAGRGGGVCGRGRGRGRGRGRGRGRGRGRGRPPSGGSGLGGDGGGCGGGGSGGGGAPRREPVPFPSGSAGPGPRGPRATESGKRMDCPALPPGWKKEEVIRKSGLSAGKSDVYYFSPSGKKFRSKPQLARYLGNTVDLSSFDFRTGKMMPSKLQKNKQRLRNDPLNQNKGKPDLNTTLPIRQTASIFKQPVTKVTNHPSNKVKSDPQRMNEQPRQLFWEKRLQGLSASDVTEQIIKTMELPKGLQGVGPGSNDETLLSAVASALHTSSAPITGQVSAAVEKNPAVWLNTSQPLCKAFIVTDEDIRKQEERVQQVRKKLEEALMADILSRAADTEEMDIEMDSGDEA

inhibition, inactive:
O=S(=O)(NCC1CCCO1)c1cnc(Cl)c(Cl)c1 (centres undefined) 4.2%, COc1ccc(-c2nnc(SCC(=O)c3ccc4c(c3)OCCO4)o2)cc1 -3.62%, CC(C)c1nc(CNC(=O)CC2C(=O)NCCN2Cc2ccoc2)cs1 (centres undefined) -4.85%, CCC(CC)C(C(=O)NC1CCCC1)N1CCN(c2cc(C)nc3ccccc23)CC1 (centres undefined) -3.59%, Cc1c(C(=O)NCCN(C)C)oc2ccc(S(=O)(=O)N3CCCC3)cc12 4.85%, CC(=O)c1ccccc1NC(=O)CC1(CC(=O)O)CCCCC1 -1.55%, COC(=O)CC1CCc2cc(C)cc(C(CC(C)C)NC(=O)[C@H](CC(C)C)NC(=O)OCc3ccccc3)c2O1 (some centres undefined) 4.23%, COC(=O)c1ccc2nc(-c3ccccc3)c(Cc3ccc(OC)cc3C)n2c1 10.6%, CC(OC(=O)CCC(=O)c1ccccc1)C(=O)Nc1ccc(F)cc1 (centres undefined) -0.7%, O=C(NCCO)C(=O)NCC(c1ccc2c(c1)OCO2)N1CCN(c2ccc(F)cc2)CC1 (centres undefined) 0.87%, O=C(CCl)NC1CCCCN(Cc2cccc(C(F)(F)F)c2)C1=O (centres undefined) 3.06%, CCCSc1nc2sc3c(c2c(=O)n1-c1ccc(OC)cc1)CCN(C)C3 -2%, C[C@H]1[C@H](c2ccccc2)Oc2cc(Br)ccc2S(=O)(=O)N1Cc1cccc(F)c1 8.37%, CCCN(CC(=O)NC(=O)NC1CCCCC1)CC(=O)Nc1cc(Cl)ccc1Cl -5.45%, CCCNc1ncnc2sc(C)c(C)c12 1.28%, C[C@@H]1CN([C@@H](C)CO)C(=O)c2cccc(NC(=O)Nc3cccc4ccccc34)c2O[C@H]1CN(C)S(=O)(=O)c1ccccc1F -5.98%, COc1ccccc1OCC(=O)Nc1c2c(nn1-c1ccc(F)cc1)CS(=O)(=O)C2 -1.49%, C=CS(=O)(=O)N(Cc1nnn(Cc2ccccc2)c1Br)[C@H](C(=O)OC)C(C)C -4.08%, Cc1c(NS(=O)(=O)c2cccc(C(=O)Nc3ccc(SC(F)F)cc3)c2)c(=O)n(-c2ccccc2)n1C 7.59%, COC(=O)c1ccc2nc(-c3ccc(C)cc3)c(Cc3ccc(OC)cc3C)n2c1 7.16%, COC(=O)Cc1ccc(OC2(C)CCN(Cc3ccc4c(c3)OCCO4)C2)cc1 (centres undefined) 5.04%

inhibition, active:
Nc1ccccc1C(=O)NC1CCCCNC1=O (centres undefined) 16.1%, Cc1cc(C)c2nc(-c3ccco3)cc(C(=O)O)c2c1 13.2%, Cc1ccc(C)c(NC(=O)c2ccc(OC(=O)c3ccco3)cc2)c1 19.6%
